This note sets out measurements from PubChem BioAssay (NCI).

Structures are written as SMILES. Compounds without any hit were thinned out: in the full panel of roughly 83,000, 20% have a hit.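 In brief: 96-well plates, 48 h treatment, single concentration, percent growth endpoint.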 Unmarked numbers belong to inactive results. The source made the active and inactive calls. The calls were made as follows: active = growth percent below 10; inactive = the rest.

Among the test systems are SK-MEL-2 melanoma; EKVX NSCLC; SN12C renal; UO-31 renal; TK-10 renal; CAKI-1 renal; A498 renal; MOLT-4 leukemia; SR leukemia; RPMI-8226 leukemia; OVCAR-8 ovarian; OVCAR-5 ovarian; OVCAR-4 ovarian; SK-OV-3 ovarian; IGROV1 ovarian; OVCAR-3 ovarian; HS 578T breast; NCI/ADR-RES ovarian; CCRF-CEM leukemia; ACHN renal.
Assay in all cases: NCI-60 one-dose screen, 48 h (100 = growth as untreated, 0 = no growth, -100 = all killed)
What all share (details): 10 µM unless noted

Regarding `Cc1c(C)c2c(c(C)c1OCC(=O)O)CC[C@@](C)(CCC[C@@H](C)CCC[C@@H](C)CCCC(C)C)O2`, the growth was -26.6% [50 µM] (active) in the test with SK-MEL-2 melanoma; 32.3% [50 µM] with EKVX NSCLC; -32.3% [50 µM] (active) in the test with SN12C renal; 32.6% [50 µM] in the test with UO-31 renal; -0.128% [50 µM] (active) in the test on TK-10 renal; 7.85% [50 µM] (active) with CAKI-1 renal. Besides, the growth with A498 renal is -37.5% [50 µM] (active); in the test on MOLT-4 leukemia it was -1.22% [50 µM] (active); in the test with SR leukemia, 0.521% [50 µM] (active); in the test with RPMI-8226 leukemia, -39.4% [50 µM] (active); in the test on OVCAR-8 ovarian, -9.97% [50 µM] (active); with OVCAR-5 ovarian, 25.5% [50 µM]. The growth was 45.9% [50 µM] in the test on OVCAR-4 ovarian; 53.3% [50 µM] with SK-OV-3 ovarian; 1.82% [50 µM] (active) in the test on IGROV1 ovarian; -67.3% [50 µM] (active) with OVCAR-3 ovarian; 23% [50 µM] with HS 578T breast; -28.2% [50 µM] (active) in the test with NCI/ADR-RES ovarian.
Turning to `CCN(CC)Cc1cccc(C(=O)OC)c1`, the growth in the test on SK-MEL-2 melanoma is 100%; in the test on EKVX NSCLC it was 95.7%; with SN12C renal, 105%; in the test with UO-31 renal it was 103%; with TK-10 renal, 92.5%; with CAKI-1 renal it was 97.2%. Further, the growth in the test on A498 renal was 115%; with CCRF-CEM leukemia, 76.3%; with SR leukemia, 95%; with RPMI-8226 leukemia, 91.8%; in the test with OVCAR-8 ovarian, 99.6%; in the test with OVCAR-5 ovarian, 94.1%. For the same molecule, the growth in the test with OVCAR-4 ovarian was 101%; in the test on SK-OV-3 ovarian it was 89.4%; with IGROV1 ovarian, 102%; with HS 578T breast it was 109%; with NCI/ADR-RES ovarian, 102%.
For the molecule `COc1ccc(-c2nc(SCC(=O)Nc3nc(-c4ccccc4)cs3)[nH]c(=O)c2C#N)cc1`, the growth in the test on SK-MEL-2 melanoma was 90.5%; in the test on EKVX NSCLC, 101%; in the test on SN12C renal it was 108%; in the test with UO-31 renal it was 59%; with ACHN renal, 104%; in the test with CAKI-1 renal it was 82.8%. The growth with A498 renal was 80.4%; in the test on CCRF-CEM leukemia, 97.2%; in the test on MOLT-4 leukemia, 89.9%; in the test with RPMI-8226 leukemia, 93%; in the test on OVCAR-8 ovarian it was 101%; in the test on OVCAR-5 ovarian it was 84.6%. Further, the growth in the test on OVCAR-4 ovarian was 109%; in the test with SK-OV-3 ovarian it was 81.6%; in the test with IGROV1 ovarian it was 88.3%; with OVCAR-3 ovarian, 107%; in the test with HS 578T breast, 78%; in the test on NCI/ADR-RES ovarian it was 95.5%.
With `O=C(Nc1ccccc1Cl)Oc1ccc(-c2ccccc2)cc1`, the growth in the test with SK-MEL-2 melanoma is 120%; in the test on EKVX NSCLC, 98%; with SN12C renal, 98.9%; with UO-31 renal it was 84.5%; with TK-10 renal, 118%; in the test on CAKI-1 renal it was 81.8%. The growth in the test with A498 renal is 167%; with CCRF-CEM leukemia, 120%; in the test on SR leukemia, 133%; in the test on RPMI-8226 leukemia, 94.2%; in the test on OVCAR-8 ovarian, 103%; in the test on OVCAR-5 ovarian, 98.9%. Moreover, the growth in the test on OVCAR-4 ovarian is 103%; with SK-OV-3 ovarian it was 121%; in the test with IGROV1 ovarian, 108%; in the test on OVCAR-3 ovarian, 150%; in the test on HS 578T breast, 180%; in the test with NCI/ADR-RES ovarian, 101%.
As to `CCOC(=O)C/C(C)=N\NC(=O)c1ccncc1`, the growth with SK-MEL-2 melanoma is 120%; in the test with EKVX NSCLC, 89.6%; in the test on SN12C renal, 99.9%; in the test with UO-31 renal, 101%; in the test with TK-10 renal, 95.8%; in the test on CAKI-1 renal, 52.4%. Moreover, the growth in the test with A498 renal was 96.8%; in the test on CCRF-CEM leukemia, 99.7%; in the test on RPMI-8226 leukemia, 90%; in the test on OVCAR-8 ovarian it was 99.2%; in the test with OVCAR-4 ovarian, 98.2%; with SK-OV-3 ovarian, 101%. Also, the results for the growth in the test on OVCAR-3 ovarian, in the test on HS 578T breast and in the test on NCI/ADR-RES ovarian were 105%, 115% and 98%, respectively.
